# Assays:
# [1] = target: T1, Ephrin type-B receptor 2 (Homo sapiens) (UniProt P29323); settings: at 1 µM
# T1 sequence (whole entry): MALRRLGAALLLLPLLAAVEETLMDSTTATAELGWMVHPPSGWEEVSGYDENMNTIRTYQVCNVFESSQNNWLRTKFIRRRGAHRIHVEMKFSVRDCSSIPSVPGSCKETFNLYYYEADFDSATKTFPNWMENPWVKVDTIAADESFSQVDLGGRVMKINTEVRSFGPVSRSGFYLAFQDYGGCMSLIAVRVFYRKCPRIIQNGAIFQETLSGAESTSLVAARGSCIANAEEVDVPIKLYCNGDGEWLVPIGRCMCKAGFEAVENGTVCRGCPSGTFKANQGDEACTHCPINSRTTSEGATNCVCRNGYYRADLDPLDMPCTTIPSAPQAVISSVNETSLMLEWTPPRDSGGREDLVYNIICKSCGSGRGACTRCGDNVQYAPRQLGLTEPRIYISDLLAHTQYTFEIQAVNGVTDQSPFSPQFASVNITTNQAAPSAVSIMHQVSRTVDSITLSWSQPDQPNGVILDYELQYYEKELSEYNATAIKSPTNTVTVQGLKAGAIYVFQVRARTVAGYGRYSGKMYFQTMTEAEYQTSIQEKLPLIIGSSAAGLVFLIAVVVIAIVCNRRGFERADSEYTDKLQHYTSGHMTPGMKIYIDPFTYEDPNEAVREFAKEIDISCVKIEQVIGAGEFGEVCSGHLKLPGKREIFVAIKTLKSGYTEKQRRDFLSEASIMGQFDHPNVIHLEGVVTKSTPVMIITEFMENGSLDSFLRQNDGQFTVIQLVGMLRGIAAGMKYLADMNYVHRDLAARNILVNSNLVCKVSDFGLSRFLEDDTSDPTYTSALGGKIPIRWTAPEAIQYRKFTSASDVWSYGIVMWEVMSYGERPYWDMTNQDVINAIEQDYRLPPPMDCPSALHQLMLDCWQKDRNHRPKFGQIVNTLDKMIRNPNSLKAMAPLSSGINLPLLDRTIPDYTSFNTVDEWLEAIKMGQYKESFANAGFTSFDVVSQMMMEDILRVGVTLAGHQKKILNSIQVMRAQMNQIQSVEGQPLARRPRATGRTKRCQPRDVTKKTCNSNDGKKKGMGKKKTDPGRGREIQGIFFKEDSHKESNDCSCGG
# [2] = target: T2, Ephrin type-B receptor 3 (Homo sapiens) (UniProt P54753); settings: at 0.1 µM
# T2 sequence (whole entry): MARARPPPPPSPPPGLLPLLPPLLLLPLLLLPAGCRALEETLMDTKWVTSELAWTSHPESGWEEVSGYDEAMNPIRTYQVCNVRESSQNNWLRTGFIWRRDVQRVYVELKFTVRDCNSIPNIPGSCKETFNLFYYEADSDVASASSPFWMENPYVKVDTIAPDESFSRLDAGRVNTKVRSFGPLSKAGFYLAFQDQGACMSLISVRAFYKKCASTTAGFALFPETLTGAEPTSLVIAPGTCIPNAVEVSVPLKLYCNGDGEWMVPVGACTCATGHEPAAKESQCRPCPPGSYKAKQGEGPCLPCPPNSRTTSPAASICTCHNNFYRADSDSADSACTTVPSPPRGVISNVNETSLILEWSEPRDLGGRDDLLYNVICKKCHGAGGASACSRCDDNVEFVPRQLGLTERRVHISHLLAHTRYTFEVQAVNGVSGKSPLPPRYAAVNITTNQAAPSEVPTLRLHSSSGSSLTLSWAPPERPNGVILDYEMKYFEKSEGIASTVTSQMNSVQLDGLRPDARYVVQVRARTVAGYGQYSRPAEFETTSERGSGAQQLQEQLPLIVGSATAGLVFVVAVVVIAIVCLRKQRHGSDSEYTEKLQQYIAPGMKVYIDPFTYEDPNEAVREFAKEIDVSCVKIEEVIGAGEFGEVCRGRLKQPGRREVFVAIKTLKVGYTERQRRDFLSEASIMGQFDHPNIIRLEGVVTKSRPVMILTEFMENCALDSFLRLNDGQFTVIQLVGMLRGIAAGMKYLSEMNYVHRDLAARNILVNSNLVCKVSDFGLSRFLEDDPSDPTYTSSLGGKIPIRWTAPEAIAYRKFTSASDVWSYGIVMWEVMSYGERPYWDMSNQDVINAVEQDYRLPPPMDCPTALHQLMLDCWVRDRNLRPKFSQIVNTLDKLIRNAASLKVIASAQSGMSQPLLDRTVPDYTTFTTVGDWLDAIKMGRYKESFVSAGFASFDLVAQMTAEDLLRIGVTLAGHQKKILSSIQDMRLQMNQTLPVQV
# [3] = target: T2, Ephrin type-B receptor 3 (Homo sapiens); settings: at 1 µM
# [4] = target: T3, Ephrin type-B receptor 4 (Homo sapiens) (UniProt P54760); settings: at 0.1 µM
# T3 sequence (whole entry): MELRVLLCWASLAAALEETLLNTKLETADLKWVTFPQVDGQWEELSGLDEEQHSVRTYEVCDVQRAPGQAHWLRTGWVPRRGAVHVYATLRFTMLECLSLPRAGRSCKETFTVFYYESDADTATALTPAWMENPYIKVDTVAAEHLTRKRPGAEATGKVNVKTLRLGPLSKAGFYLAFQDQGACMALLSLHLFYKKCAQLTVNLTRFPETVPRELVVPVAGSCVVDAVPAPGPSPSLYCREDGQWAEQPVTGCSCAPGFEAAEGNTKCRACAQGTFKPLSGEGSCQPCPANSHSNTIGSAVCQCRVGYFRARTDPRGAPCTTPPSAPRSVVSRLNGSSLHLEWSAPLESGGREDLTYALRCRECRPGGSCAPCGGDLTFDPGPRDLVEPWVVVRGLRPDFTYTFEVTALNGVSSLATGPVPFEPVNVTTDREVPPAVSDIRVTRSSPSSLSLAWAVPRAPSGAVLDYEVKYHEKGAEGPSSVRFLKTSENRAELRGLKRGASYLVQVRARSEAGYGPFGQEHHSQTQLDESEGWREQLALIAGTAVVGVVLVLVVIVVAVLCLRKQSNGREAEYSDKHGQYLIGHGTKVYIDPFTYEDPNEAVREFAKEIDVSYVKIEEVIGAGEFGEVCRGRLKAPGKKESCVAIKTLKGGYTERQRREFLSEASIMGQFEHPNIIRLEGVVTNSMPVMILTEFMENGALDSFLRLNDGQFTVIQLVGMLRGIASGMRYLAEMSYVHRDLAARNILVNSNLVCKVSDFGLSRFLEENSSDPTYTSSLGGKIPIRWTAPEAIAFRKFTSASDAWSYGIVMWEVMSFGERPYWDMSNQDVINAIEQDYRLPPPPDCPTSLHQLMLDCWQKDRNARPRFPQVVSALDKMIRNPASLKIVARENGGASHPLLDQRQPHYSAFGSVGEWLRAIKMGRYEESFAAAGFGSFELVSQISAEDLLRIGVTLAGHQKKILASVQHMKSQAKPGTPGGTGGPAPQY
# [5] = target: T3, Ephrin type-B receptor 4 (Homo sapiens); settings: at 1 µM
# [6] = target: Receptor tyrosine-protein kinase erbB-2 (Homo sapiens) (UniProt P04626); settings: at 0.1 µM
# Chain of Receptor tyrosine-protein kinase erbB-2 (Homo sapiens) (P04626 whole entry): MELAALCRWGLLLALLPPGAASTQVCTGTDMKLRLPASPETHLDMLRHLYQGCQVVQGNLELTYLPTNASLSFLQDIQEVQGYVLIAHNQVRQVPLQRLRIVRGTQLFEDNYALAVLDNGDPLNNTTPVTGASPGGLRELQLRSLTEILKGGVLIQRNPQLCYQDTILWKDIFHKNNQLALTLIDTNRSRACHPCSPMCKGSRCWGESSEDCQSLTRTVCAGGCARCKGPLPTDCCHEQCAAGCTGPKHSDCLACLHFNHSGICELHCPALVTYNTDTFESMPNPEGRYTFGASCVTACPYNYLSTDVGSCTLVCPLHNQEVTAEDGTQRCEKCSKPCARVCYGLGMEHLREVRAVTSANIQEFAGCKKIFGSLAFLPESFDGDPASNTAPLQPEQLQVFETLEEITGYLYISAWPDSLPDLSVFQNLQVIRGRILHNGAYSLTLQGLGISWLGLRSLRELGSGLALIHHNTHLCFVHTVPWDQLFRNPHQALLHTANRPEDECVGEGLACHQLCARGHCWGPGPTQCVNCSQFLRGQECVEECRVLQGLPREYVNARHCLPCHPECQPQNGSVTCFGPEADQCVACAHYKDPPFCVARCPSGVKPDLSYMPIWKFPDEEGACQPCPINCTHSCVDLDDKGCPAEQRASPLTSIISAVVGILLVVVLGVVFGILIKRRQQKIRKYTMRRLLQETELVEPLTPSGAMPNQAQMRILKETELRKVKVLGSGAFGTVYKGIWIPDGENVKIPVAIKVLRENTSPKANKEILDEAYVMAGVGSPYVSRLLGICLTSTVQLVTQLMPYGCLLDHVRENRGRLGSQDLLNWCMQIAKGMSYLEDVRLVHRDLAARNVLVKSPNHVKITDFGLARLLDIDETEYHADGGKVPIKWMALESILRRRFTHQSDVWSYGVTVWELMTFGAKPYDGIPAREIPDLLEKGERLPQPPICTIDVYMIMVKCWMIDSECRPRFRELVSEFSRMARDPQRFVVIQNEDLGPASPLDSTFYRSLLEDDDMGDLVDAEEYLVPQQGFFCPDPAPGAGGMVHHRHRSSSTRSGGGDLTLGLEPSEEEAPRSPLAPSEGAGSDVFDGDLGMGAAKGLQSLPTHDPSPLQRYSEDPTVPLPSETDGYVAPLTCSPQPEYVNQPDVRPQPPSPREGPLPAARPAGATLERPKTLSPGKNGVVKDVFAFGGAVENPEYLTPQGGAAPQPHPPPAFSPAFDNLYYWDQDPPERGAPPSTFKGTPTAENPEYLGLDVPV
# [7] = target: Receptor tyrosine-protein kinase erbB-2 (Homo sapiens) (UniProt P04626); settings: at 1 µM
# [8] = target: Receptor tyrosine-protein kinase erbB-4 (Homo sapiens) (UniProt Q15303); settings: at 0.1 µM
# Chain of Receptor tyrosine-protein kinase erbB-4 (Homo sapiens) (Q15303 whole entry): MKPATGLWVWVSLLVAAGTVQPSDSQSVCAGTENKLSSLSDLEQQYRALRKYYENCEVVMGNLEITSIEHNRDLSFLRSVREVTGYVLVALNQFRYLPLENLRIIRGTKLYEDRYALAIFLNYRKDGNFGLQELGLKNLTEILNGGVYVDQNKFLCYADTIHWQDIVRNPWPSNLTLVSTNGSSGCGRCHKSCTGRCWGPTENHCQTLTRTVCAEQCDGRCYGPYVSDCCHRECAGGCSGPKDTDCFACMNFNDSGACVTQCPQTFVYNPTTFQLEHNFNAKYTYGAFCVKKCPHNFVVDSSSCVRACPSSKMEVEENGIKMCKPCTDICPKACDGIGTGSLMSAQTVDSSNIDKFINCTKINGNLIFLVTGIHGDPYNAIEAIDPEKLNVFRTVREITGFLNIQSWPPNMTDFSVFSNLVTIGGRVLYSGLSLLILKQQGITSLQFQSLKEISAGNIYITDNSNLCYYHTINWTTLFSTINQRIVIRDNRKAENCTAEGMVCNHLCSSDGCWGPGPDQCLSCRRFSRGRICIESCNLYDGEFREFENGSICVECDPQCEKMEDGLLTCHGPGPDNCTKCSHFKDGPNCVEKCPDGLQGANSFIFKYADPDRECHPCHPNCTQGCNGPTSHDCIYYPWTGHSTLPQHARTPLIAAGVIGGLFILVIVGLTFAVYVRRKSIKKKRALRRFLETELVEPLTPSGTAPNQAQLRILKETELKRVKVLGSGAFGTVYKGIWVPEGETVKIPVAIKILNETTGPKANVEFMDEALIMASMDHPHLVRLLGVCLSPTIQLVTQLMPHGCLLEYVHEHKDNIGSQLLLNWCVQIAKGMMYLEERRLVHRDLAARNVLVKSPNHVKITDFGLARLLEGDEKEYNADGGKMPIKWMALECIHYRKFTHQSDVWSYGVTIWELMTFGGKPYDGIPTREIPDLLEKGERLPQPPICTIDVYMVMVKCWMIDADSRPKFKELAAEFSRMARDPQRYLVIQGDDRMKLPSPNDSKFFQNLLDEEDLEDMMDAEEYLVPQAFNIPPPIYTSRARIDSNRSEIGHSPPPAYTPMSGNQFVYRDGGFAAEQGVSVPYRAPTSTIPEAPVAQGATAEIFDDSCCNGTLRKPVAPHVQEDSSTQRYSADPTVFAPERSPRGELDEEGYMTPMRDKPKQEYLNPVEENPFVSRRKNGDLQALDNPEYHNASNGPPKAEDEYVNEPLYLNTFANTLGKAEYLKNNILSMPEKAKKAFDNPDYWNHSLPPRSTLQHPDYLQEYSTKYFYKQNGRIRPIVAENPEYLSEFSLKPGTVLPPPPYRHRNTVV
# [9] = target: Receptor tyrosine-protein kinase erbB-4 (Homo sapiens) (UniProt Q15303); settings: at 1 µM
# [10] = target: Tyrosine-protein kinase Fer (Homo sapiens) (UniProt P16591); settings: at 0.1 µM
# [11] = target: Tyrosine-protein kinase Fer (Homo sapiens) (UniProt P16591); settings: at 1 µM
# [12] = target: Tyrosine-protein kinase Fes/Fps (Homo sapiens) (UniProt P07332); settings: at 0.1 µM
# Chain of Tyrosine-protein kinase Fes/Fps (Homo sapiens) (P07332 whole entry): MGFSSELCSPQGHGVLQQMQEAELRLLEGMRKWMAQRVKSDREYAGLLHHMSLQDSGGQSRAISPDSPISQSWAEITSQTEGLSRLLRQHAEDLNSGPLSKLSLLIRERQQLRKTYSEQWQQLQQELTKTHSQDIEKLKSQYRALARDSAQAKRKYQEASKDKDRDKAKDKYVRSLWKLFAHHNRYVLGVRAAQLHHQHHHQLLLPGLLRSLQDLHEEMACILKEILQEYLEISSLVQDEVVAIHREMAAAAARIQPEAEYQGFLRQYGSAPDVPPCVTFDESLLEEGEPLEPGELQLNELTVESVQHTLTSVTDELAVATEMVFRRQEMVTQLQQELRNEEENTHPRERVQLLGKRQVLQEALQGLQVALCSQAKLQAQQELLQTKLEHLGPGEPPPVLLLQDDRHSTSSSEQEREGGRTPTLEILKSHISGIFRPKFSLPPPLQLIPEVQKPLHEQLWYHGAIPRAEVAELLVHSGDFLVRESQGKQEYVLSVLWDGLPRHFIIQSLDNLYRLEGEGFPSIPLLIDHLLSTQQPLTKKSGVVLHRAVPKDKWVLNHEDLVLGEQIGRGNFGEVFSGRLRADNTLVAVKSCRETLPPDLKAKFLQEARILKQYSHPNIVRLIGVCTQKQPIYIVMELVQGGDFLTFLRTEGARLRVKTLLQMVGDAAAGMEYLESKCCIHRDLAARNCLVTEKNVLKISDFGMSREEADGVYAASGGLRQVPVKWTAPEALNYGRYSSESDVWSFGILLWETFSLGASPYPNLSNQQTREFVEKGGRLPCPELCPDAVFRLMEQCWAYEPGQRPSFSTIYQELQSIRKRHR
# [13] = target: Tyrosine-protein kinase Fes/Fps (Homo sapiens) (UniProt P07332); settings: at 1 µM
# [14] = target: Fibroblast growth factor receptor 1 (Homo sapiens) (UniProt P11362); settings: at 0.1 µM
# [15] = target: Fibroblast growth factor receptor 1 (Homo sapiens) (UniProt P11362); settings: at 1 µM
# [16] = target: Fibroblast growth factor receptor 2 (Homo sapiens) (UniProt P21802); settings: at 0.1 µM
# [17] = target: Fibroblast growth factor receptor 2 (Homo sapiens) (UniProt P21802); settings: at 1 µM
# [18] = target: Fibroblast growth factor receptor 3 (Homo sapiens) (UniProt P22607); settings: at 0.1 µM
# Chain of Fibroblast growth factor receptor 3 (Homo sapiens) (P22607 23-806 limits assumed): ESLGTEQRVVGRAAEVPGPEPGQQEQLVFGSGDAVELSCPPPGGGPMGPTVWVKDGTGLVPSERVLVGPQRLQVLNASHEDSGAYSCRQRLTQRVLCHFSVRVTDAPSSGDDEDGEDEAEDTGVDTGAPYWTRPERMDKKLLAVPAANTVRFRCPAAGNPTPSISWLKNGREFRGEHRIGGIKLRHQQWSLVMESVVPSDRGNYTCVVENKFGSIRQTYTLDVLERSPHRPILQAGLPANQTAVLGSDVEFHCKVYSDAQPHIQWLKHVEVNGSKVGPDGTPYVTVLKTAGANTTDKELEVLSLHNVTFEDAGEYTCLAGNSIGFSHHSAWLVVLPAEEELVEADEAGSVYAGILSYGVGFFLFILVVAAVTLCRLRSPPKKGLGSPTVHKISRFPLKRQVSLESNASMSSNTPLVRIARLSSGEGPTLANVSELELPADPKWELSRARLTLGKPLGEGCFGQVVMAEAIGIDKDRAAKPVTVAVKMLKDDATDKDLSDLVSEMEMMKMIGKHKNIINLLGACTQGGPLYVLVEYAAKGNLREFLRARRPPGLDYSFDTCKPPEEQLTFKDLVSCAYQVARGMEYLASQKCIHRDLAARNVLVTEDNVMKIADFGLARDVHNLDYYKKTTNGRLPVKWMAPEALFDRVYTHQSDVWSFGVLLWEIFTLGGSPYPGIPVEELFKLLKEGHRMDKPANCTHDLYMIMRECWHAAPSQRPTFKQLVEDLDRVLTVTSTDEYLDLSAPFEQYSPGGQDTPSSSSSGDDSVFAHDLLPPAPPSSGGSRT
# [19] = target: Fibroblast growth factor receptor 3 (Homo sapiens) (UniProt P22607); settings: at 1 µM
# [20] = target: Fibroblast growth factor receptor 4 (Homo sapiens) (UniProt P22455); settings: at 0.1 µM;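 further: values are mean percent inhibition of FGFR4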
# Chain of Fibroblast growth factor receptor 4 (Homo sapiens) (P22455 22-802 limits assumed): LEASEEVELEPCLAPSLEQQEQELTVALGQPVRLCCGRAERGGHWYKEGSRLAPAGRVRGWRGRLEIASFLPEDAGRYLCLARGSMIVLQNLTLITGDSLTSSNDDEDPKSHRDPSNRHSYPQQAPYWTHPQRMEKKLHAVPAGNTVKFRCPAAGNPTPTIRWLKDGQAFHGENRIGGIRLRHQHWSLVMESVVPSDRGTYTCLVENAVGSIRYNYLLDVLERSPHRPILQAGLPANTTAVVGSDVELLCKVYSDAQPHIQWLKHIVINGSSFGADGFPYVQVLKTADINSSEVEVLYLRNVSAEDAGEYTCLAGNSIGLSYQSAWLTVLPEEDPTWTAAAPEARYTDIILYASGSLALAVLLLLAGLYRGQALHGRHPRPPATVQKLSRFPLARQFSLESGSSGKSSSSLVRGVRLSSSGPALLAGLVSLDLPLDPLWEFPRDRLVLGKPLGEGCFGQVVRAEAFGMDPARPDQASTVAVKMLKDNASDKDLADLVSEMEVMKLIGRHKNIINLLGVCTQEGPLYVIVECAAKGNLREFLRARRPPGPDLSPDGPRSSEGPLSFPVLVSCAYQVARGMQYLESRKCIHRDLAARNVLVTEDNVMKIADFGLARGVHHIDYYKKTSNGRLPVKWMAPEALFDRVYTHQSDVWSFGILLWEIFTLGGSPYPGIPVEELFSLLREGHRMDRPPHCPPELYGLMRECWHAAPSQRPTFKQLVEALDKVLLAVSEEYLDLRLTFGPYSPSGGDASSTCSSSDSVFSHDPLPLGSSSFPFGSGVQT
SMILES,inhibition [1] [%],inhibition [2] [%],inhibition [3] [%],inhibition [4] [%],inhibition [5] [%],inhibition [6] [%],inhibition [7] [%],inhibition [8] [%],inhibition [9] [%],inhibition [10] [%],inhibition [11] [%],inhibition [12] [%],inhibition [13] [%],inhibition [14] [%],inhibition [15] [%],inhibition [16] [%],inhibition [17] [%],inhibition [18] [%],inhibition [19] [%],inhibition [20] [%]
COc1cc2ncnc(Nc3ccc4c(cnn4Cc4ccccc4)c3)c2cc1OC,7.52,2.93,4.39,1.36,2.63,32.4,83,83.7,94,0.84,7.92,2.06,2,-0.45,3.82,3.33,7.69,3.3,3.13,-0.15
CCn1c(-c2nonc2N)nc2ccc(F)cc21,12.6,6.48,4.6,1.64,1.12,5.65,14,20.6,20.7,3.01,7.92,2.98,2.83,3.73,10.2,5.98,4.55,7.35,5.83,2.81
Cc1ccc2c(-c3ccnc(Nc4ccc5c(c4)OCCO5)n3)c(-c3ccc(C(F)(F)F)cc3)nn2n1,1.37,-0.21,2.22,-1.12,1.46,2.13,4.1,3.46,16.3,0.5,-0.37,0.95,0.4,0.28,1.17,-1.07,0.36,-1.98,1,1.94
O=C(Nc1ccc(Oc2ccc3[nH]c(NC(=O)c4ccco4)nc3c2)cc1)Nc1cc(C(F)(F)F)ccc1F,78.3,2.25,24.2,8.82,63.8,-0.1,-0.1,-1.74,-5.16,3.08,5.37,0.02,0.11,-3.4,9.84,-3.04,33.2,-0.92,7.51,-1.82
O=C1Nc2ccccc2/C1=C/Nc1ccc2[nH]c(=O)[nH]c2c1,20.6,6.46,5.55,5.44,5.98,3.93,2.8,9.76,15.3,3.27,12.1,4.03,5.17,7.8,16.5,9.08,35,10,33,1.89
COc1ccc(-c2nn3ncccc3c2-c2ccnc(Nc3cccc(C(F)(F)F)c3)n2)cc1,6.69,3.95,4.5,0.66,5.01,3.15,9.69,25.8,83.1,0.8,1.69,3.15,2.54,1.38,-1.86,2.73,0.17,2.6,4.58,1.02
C[C@@H](Oc1cc(-n2cnc3ccc(OCC4CCN(C)CC4)cc32)sc1C(N)=O)c1ccccc1C(F)(F)F,-1.46,-3.13,-1.08,-1.38,0.52,-0.64,0.08,-5.11,-0.34,-2.09,4.43,-1.88,-1.98,-9.02,13,-3.05,7.56,-0.95,0.66,0.86
Nc1nccc(-c2c(-c3ccc(F)cc3)ncn2CCCN2CCOCC2)n1,7.41,5.73,3.41,2.19,3.04,4.07,6.08,12.4,31.7,2.69,5.14,3.13,2.03,1.48,1.16,2.81,5.14,4.29,2.08,–
COc1ccc2ncnc(Nc3ccc(OCc4ccccc4)cc3)c2c1,6.18,4.29,1.66,2.58,0.41,1.73,30.9,56.2,85.1,-1.28,4.76,0.67,1.33,1.89,-1.53,1.22,2.56,1.63,2.3,1.47
Cc1ccc(O)cc1Nc1ccnc2ccc(S(C)(=O)=O)cc12,86.3,96.9,97.3,91.6,95.6,4.44,5.88,20.2,52.2,4.91,18.5,8.11,39.4,7.68,8.34,5.74,14.5,6.01,11,-0.45
CCOc1nccc2c1nc(-c1nonc1N)n2CC,13.1,1.72,2.82,2.78,0.5,3.01,9.5,6.98,18,5.59,6.51,2.51,2.14,4.54,7.51,3.59,10.6,5,10.9,2.6
CCCN1CCCC(c2ccc(Nc3nc(Nc4cc(F)ccc4C(N)=O)c4cc[nH]c4n3)c(OC)c2)C1 (centres undefined),15.8,6.2,-1.82,2.18,4.67,2.27,3.37,36.3,75,77.5,84.4,61.4,81.3,3.11,3.44,4.31,5.74,5.86,4.56,0.72
CC(C)c1ccc(Nc2nccc(-c3cnn4ncccc34)n2)cc1,14.4,6.52,2.55,4.64,2.76,0.95,3.22,8.58,11.6,5.74,16,5.26,25.5,4.84,4.17,0.37,7.86,7.5,6.25,2.11
